Sampled rows, rich in hits. Any-hit rate of the full collection: about 8.2%.
MCF10A rerep: DNA re-replication induction in MCF 10a cells; Potency, µM (highest dose often 46.1 µM), for the others: at the top dose activity, positive = re-replication, most hits filed as activators; MCF 10A DNA re-replication, Hoechst nuclear intensity, 48 h; 350,000 tested, 2.9% active; note: % of control where 0% means no effect; nearly all actives have a fitted effect of over 50% in size
ELG1 DNA repair: blocks ELG1-dependent DNA repair in HEK293T cells; Potency, µM (highest dose often 46.1 µM), for inactives: at the top dose activity change, negative = inhibition, actives largely listed as inhibitors; HEK293T ELG1-luciferase reporter, luminescence, 16 h; DNA damage induced by 5-fluorouridine; 330,000 tested, 2.3% active; note: % is set by controls: 0 for no effect and ±100 for the full control effect; nearly all actives have a fitted effect of over 55% in size
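DMSO vehicle served as the neutral condition. Each well held 2,000 cells given 5-fluorouridine plus compound; after 16 hr at 37 °C/5% CO2, ONE-Glo was added and luciferase measured 30 min later.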
KB-3-1 cytotox: KB-3-1 parental cell cytotoxicity | KB-3-1 viability, CellTiter-Glo ATP luminescence, 72 h | Potency, µM (titrated, usually from 46.1 µM), usual class: cytotoxic | 400,000 tested, 1.4% active | AID 1347075; note: % is set by controls: 0 for no effect and ±100 for the full control effect; nearly all actives have a fitted effect of over 60% in size
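KB-3-1 parental drug-naive adenocarcinoma cells in DMEM/10% FBS, incubated 72 h at 37 C with pin-transferred compounds across a concentration series. Viability by CellTiter-Glo luminescence; concentration-response curves fitted after normalization.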
SW480 rerep: inducers of DNA re-replication in SW480 colon cancer cells | Potency, µM (doses to about 46.1 µM), inactives show top-dose re-replication activation, hits mostly activators | AID 624297 | SW480 DNA re-replication, Hoechst DNA content imaging, 48 h | 340,000 tested, 1.8% active; note: % of control where 0% means no effect; nearly all actives have a fitted effect of over 55% in size
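Quantitative HTS format with DMSO vehicle controls; 48 hr drug incubation at 37 C, then 40 min Hoechst staining and scanning imager measurement at 405 nm excitation.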
KB-V1 cytotox: kills drug-selected multidrug resistant KB-V1 cells; Potency, µM (highest dose often 46.1 µM), hits mostly cytotoxic; 400,000 tested, 3.4% active; KB-V1 MDR cells viability, CellTiter-Glo, 72 h; note: % is set by controls: 0 for no effect and ±100 for the full control effect; nearly all actives have a fitted effect of over 60% in size
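KB-V1 cells (P-gp-expressing MDR subline of KB-3-1) in phenol-red-free DMEM with 10% FBS were exposed to library compounds over a concentration series for 72 h at 37 degrees C. Viability read by CellTiter-Glo luminescence; concentration-effect curves fitted after normalization.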
* hit, by the source's call; [ ] = another dose, or the depositor's remark. Calls come from the whole dose curve; as a rule, active = well fitted curve in the direction sought with a large enough effect; inconclusive = small, poorly fitted or top-dose-only effect, or another doubt; inactive = no such curve, though single readings can be large; an effect the other way counts as inactive or inconclusive. Potency is the fitted concentration of half-maximal effect.

Screening Cc1ccc(-n2nc(C(=O)N3CCC(C)CC3)c(=O)n(C)c2=O)cc1 returned KB-3-1 cytotox inactive and KB-V1 cytotox inconclusive.
c1ccc2oc(C3=NNC(=NC4CC4)SC3)cc2c1 was read as MCF10A rerep 12µM*, ELG1 DNA repair inconclusive, KB-3-1 cytotox 9.2µM*, SW480 rerep inconclusive and KB-V1 cytotox inactive.
`COc1ccc(-c2n[nH]c3c2CN(C(=O)c2ccc(OC)c(OC)c2)CC3)cc1` gave MCF10A rerep 21µM*, ELG1 DNA repair inconclusive, KB-3-1 cytotox 7.3µM*, SW480 rerep inconclusive and KB-V1 cytotox inconclusive.
For CC(Oc1cccc([N+](=O)[O-])c1)C(=O)NCCC1=CCCCC1 (stereo not drawn) the results were MCF10A rerep 5%, ELG1 DNA repair 11%, KB-3-1 cytotox inactive, SW480 rerep -11% and KB-V1 cytotox inconclusive.
Screening O=C1c2ccccc2-c2c1cccc2C(=O)N1CCCCCC1 returned MCF10A rerep -2%, ELG1 DNA repair -3%, KB-3-1 cytotox inconclusive, SW480 rerep 23µM* and KB-V1 cytotox inactive.
Cc1c(C(=O)N(Cc2cccs2)C2CCS(=O)(=O)C2)oc2ccccc12 (stereo not drawn) was read as MCF10A rerep 11%, ELG1 DNA repair inconclusive, KB-3-1 cytotox inactive, SW480 rerep 3% and KB-V1 cytotox 6.5µM*.
Screening Cc1cccc(/C=N/Nc2cc(N3CCOCC3)nc(N3CCOCC3)n2)c1 returned MCF10A rerep inconclusive, ELG1 DNA repair 7.3µM*, KB-3-1 cytotox inconclusive, SW480 rerep 2.1µM* and KB-V1 cytotox 15µM*.
`O=C(C1=C[C@H](C2CC2)C[C@H](OCc2ccc(CO)cc2)O1)N1CCN(Cc2ccc3c(c2)OCO3)CC1` gave MCF10A rerep 23%, ELG1 DNA repair 6.5µM*, KB-3-1 cytotox inactive, SW480 rerep -14% and KB-V1 cytotox inactive.
Screening CC(O)CNc1ncnc2cc(-c3ccc(F)cc3)sc12 (stereo not drawn) returned MCF10A rerep 13µM*, ELG1 DNA repair inconclusive, KB-3-1 cytotox inactive, SW480 rerep inconclusive and KB-V1 cytotox inconclusive.
For CCc1ccc(N2C(=O)CSC23C(=O)N(Cc2ccc(C)cc2)c2ccccc23)cc1 (stereo not drawn) the results were KB-3-1 cytotox inconclusive and KB-V1 cytotox 12µM*.
For COc1cccc(-c2cc(NC=O)c3ncc(-c4ccc(OC)c(OC)c4)n3c2)c1 the results were KB-3-1 cytotox 13µM* and KB-V1 cytotox 15µM*.
Screening CCOc1ccccc1NC(=O)c1oc2ccccc2c1NC(=O)C1CCCO1 (stereo not drawn) returned MCF10A rerep 8%, ELG1 DNA repair 7.3µM*, KB-3-1 cytotox inactive, SW480 rerep 7% and KB-V1 cytotox 21µM*.
COc1ccc(NC(=O)CN2CCN(c3ccccc3F)CC2)c(OC)c1 was read as KB-3-1 cytotox inactive and KB-V1 cytotox inactive.
`COc1ccc(CCNC(=O)CN(c2cc(OC)ccc2OC)S(=O)(=O)c2ccccc2)cc1` gave MCF10A rerep -6%, ELG1 DNA repair -23%, KB-3-1 cytotox inactive, SW480 rerep -78% and KB-V1 cytotox 23µM*.
Cc1ccc(S(=O)(=O)N2CCOCC2)cc1C(=O)NCC1CCCCC1 was read as MCF10A rerep 0%, ELG1 DNA repair 8% and SW480 rerep 15%.
O=C(Nc1ccc2oc(-c3cccnc3)nc2c1)c1ccc(-c2ccccc2OC(F)(F)F)o1 was read as KB-3-1 cytotox inactive and KB-V1 cytotox inactive.
`COc1ccc(CSCC(=O)N/N=C/c2ccc(OCC(=O)N3CCCCC3)cc2)cc1` gave MCF10A rerep 21µM*, ELG1 DNA repair -8%, KB-3-1 cytotox inactive, SW480 rerep inconclusive and KB-V1 cytotox inactive.
Screening COC(=O)c1ccc2c(=O)n(CCCCCC(=O)NCc3ccc(OC)cc3)c(=O)[nH]c2c1 returned KB-3-1 cytotox inactive and KB-V1 cytotox inactive.
`CCOc1ccc2nc(NC(=O)c3ccoc3C)sc2c1` gave MCF10A rerep 21%, ELG1 DNA repair inconclusive, KB-3-1 cytotox 10µM*, SW480 rerep -5%[9.22 µM] and KB-V1 cytotox 8.2µM*.
CC(=O)c1sc2nsc(SCCN3CCOCC3)c2c1N was read as MCF10A rerep 3%, ELG1 DNA repair inconclusive, KB-3-1 cytotox inactive, SW480 rerep inconclusive and KB-V1 cytotox inactive.
For CCCNC(=O)c1ccccc1NC(=O)Cc1ccc(OC)c(S(=O)(=O)N2CCOCC2)c1 the results were MCF10A rerep 4%, ELG1 DNA repair inconclusive, KB-3-1 cytotox inactive, SW480 rerep 1% and KB-V1 cytotox inconclusive.
For CCCc1nc(SCC(=O)N2CCC(C)CC2)c2c(=O)n(C)c(=O)n(C)c2n1 the results were MCF10A rerep inconclusive, ELG1 DNA repair inconclusive, KB-3-1 cytotox inconclusive, SW480 rerep -13% and KB-V1 cytotox inconclusive.
`CCC[n+]1c2ccccc2cc2ccccc21` gave MCF10A rerep 13µM*, ELG1 DNA repair 23µM*, KB-3-1 cytotox inconclusive, SW480 rerep 12µM* and KB-V1 cytotox 21µM*.
Screening Cn1cc(-c2cc3n(n2)CCC(=O)N3CCCC(=O)NCc2ccccc2)c2ccccc21 returned KB-3-1 cytotox inactive and KB-V1 cytotox inactive.
CCOC(=O)c1c(C)[nH]c(C2=NNC(=Nc3cccc(Cl)c3)SC2)c1C was read as MCF10A rerep 6.5µM*, ELG1 DNA repair inconclusive and SW480 rerep 21µM*.
`O=S(=O)(c1ccccc1)c1nc(-c2ccccc2Cl)oc1NCCCN1CCOCC1` gave MCF10A rerep inconclusive, ELG1 DNA repair inconclusive, KB-3-1 cytotox inactive, SW480 rerep inconclusive and KB-V1 cytotox inactive.
`O=C(CCCCn1c(=O)c2ccccc2n(CC(=O)Nc2ccc(F)cc2F)c1=O)NCCc1ccccc1` gave KB-3-1 cytotox inactive and KB-V1 cytotox inconclusive.
COc1ccccc1CCn1cnc(-c2ccc(OC)c(OC)c2)c1C(C)C was read as KB-3-1 cytotox inconclusive and KB-V1 cytotox inactive.
